Screening results (PubChem BioAssay)
In the library only some 1.1% were active in any assay of this set; here they are far more common.
AmpC detergent: inhibitors of E. coli AmpC beta-lactamase with detergent | AmpC hydrolysis of nitrocefin, absorbance 480 nm, 0.01% Triton | Potency, µM (doses to about 114 µM), without a hit: at the top dose activity change, negative = inhibition, actives largely listed as inhibitors | 0.041% of 370,000 active | AID 485294;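 further: 0% = no-compound wells and -100% = no-enzyme wells; nearly all actives have a fitted effect of over 25% in size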
Target sequence (P00811 whole entry, looked up): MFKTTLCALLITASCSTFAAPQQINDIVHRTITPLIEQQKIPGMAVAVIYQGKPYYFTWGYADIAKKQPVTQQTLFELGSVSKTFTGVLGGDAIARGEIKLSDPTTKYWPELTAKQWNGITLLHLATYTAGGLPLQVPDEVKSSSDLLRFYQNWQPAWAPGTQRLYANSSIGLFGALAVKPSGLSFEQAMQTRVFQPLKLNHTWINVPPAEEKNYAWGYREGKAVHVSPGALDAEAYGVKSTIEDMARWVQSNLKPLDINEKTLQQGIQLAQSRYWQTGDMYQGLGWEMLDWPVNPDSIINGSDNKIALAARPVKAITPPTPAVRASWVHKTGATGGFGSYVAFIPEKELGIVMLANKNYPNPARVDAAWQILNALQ
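20 mM phosphate pH 7.0 + 0.01% (detergent screen) or 0.0001% Triton X-100; 5.3 nM AmpC reagent; cpd preinc 15 min RT; nitrocefin (800 uM stock) to start; A480 q20 s × 4 min; Activity was normalised to no-enzyme and no-compound control wells.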
VACV mCherry inh: inhibitors of vaccinia virus infection (mCherry reporter signal); Vaccinia virus mCherry reporter infection, fluorescence; Potency, µM (top dose mostly 36.5 µM), for the others: at the highest dose activity change, negative = inhibition, hits mostly inhibitors; 0.63% of 310,000 active; calls by dose curve; tested in A549 cells; further: nearly all actives have a fitted effect of over 35% in size
AmpC inh no detg: AmpC beta-lactamase inhibition without detergent | Potency, µM (titrated, usually from 57.1 µM), without a hit: at the highest dose activity change, negative = inhibition, most hits filed as inhibitors | P00811 | AmpC nitrocefin hydrolysis, absorbance 480 nm, 0.0001% Triton | 0.52% of 330,000 active;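 further: plate controls were no compound for no effect and no enzyme for full effect; nearly all actives have a fitted effect of over 20% in size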
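AmpC (5.3 nM in the dispensed reagent) in 20 mM phosphate pH 7.0 with 0.01% (detergent screen) or 0.0001% Triton X-100 was preincubated with compounds for 15 min at room temperature. Nitrocefin was then added from an 800 uM solution, and hydrolysis was followed at 480 nm.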
VACV Venus inh: inhibitors of vaccinia virus (Venus reporter). 0.46% of 330,000 active. Vaccinia virus Venus reporter expression, fluorescence. Potency, µM (top dose mostly 36.5 µM), for inactives: at the highest dose activity change, negative = inhibition, usual class: inhibitors; calls by dose curve; tested in A549 cells; further: nearly all actives have a fitted effect of over 30% in size
* hit, by the source's call; i = inactive; ? = inconclusive; nt = no result shown; ! = a repeat was not active; [ ] = dose if it differs, or a comment. Unless noted, the call rests on the fitted dose curve; in most records, active means well fitted curve in the direction sought with a large enough effect; inconclusive means small, poorly fitted or top-dose-only effect, or another doubt; inactive means no such curve, though single readings can be large; an effect the other way counts as inactive or inconclusive. Unless noted, on the % scale 0 is the no-effect control and ±100 the full control effect; potency means the concentration at half of the fitted maximal effect.

SMILES | AmpC detergent | VACV mCherry inh | AmpC inh no detg | VACV Venus inh
CCC1CN(Cc2cccn2-c2ccccn2)Cc2cc(OC)ccc2O1 (stereo unspecified) | nt | -8.6% | nt | 5.3%
Cc1ccc(Nc2c(-c3ccccn3)nc3cccc(C)n23)cc1 | ? | 12.6µM* | 19.6% | -21.2%
COc1ccc2nccc(/C=C/c3ccc(N(C)C)cc3)c2c1 | nt | -13.0% | nt | -8.9%
CCOC(=O)C(C)Oc1cccc2c(=O)n(CC(=O)Nc3cccc(OC)c3)ccc12 (stereo unspecified) | ? | -11.6% | 7.08µM* | 3.0%
COC(=O)c1ccccc1-c1cc(C)cc2c1OC(CNC(=O)c1cc(C)on1)C2 (stereo unspecified) | nt | -16.8% | nt | 9.3%
COCCNC(=O)c1c[nH]c2ccc(S(=O)(=O)N3CCc4ccccc43)cc2c1=O | -0.2% | ? | 151.9% | 5.62µM*
O=c1nc(Nc2ccc(OCc3ccccc3)cc2)sc2ncccc12 | -12.5% | 0.794µM* | -11.5% | 6.4%
Cc1cc(C)cc(NC(=O)/C(C#N)=C/c2cn(CC(=O)NCc3ccco3)c3ccccc23)c1 | -12.0% | ? | -16.5% | 5.62µM*
COCCN(C)C(=O)c1cnn(-c2nccc(-c3cc(OC)ccc3OC)n2)c1C | nt | i | nt | -2.6%
COc1cc2c(NC3CCN(C)CC3)nc(N3CCCN(C)CC3)nc2cc1OCCN(C)CCN(C)C | nt | -8.3% | nt | -18.2%
COc1cc(NS(C)(=O)=O)ccc1Cc1c2ccccc2nc2ccccc12 | nt | 1.26µM* | nt | ?
CC(C)c1ccc(NS(=O)(=O)c2ccc(Cl)nc2)cc1 | -16.4% | 3.98µM* | -24.7% | 7.94µM*
Cc1cc(Cl)ccc1OCC(=O)NCC1Cc2cc(-c3cnccn3)ccc2O1 (stereo unspecified) | nt | -29.5% | nt | -19.3%
O=C(CN1Cc2ccccc2OC(c2ccsc2)C1)NCc1ccc2c(c1)OCO2 (stereo unspecified) | nt | -14.2% | nt | -5.4%
Cc1ccc(S(=O)(=O)Oc2ccccc2/C=N/N=C(N)N)cc1 | -13.2% | ? | -10.9% | -14.9%
C=CC[C@@H](CC(=O)N[C@@H](CO)Cc1ccccc1)C(=O)N[C@H](COC(=O)[C@@H](CC=C)CC(=O)OC(C)(C)C)Cc1c[nH]c2ccccc12 | nt | ? | 205.0% | 11.2µM*
CCOc1cc(/C=C/C(=O)c2ccc3c(c2)OCCO3)ccc1OCC(=O)N(C)C | -6.8% | 10µM* | 127.7% | 10µM*
CN(C)C(=O)N1CCN(C(=O)c2ccco2)CC1 | -13.0% | -2.4% | 28.2µM* | 7.4%
COc1ccc(CNCc2ccccc2)cc1COc1ccc(NC(C)=O)cc1 | nt | -11.6% | nt | -12.2%
CCOc1ccccc1C1N=C(c2ccc(OC)cc2)CC(c2ccccc2O)N1 (stereo unspecified) | 6.9% | ? | 31.6µM* | -21.2%
O=C(N/N=C/c1cn(Cc2cccc(F)c2)c2ccccc12)c1cc(O)cc(O)c1 | ? | nt | 12.6µM* | nt
COCCOC(=O)c1[nH]c2c(c1C)C(=O)CC(c1cc(OC)c(OC)c(OC)c1)C2 (stereo unspecified) | 1.7% | i | 63.1% | -20.5%
CS(=O)(=O)c1cccc(C(=O)Nc2cccc(-c3nc4ccccc4[nH]3)c2)c1 | -8.9% | -18.0% | 17.8µM* | -16.7%
CNC(=S)NN=C(C)c1ccc(OC)cc1O | nt | 5.01µM* | nt | ?
CCC1CN(CC(=O)NC(C)c2cn(C)nc2C)Cc2cc(OC)ccc2O1 (stereo unspecified) | nt | -8.8% | nt | 3.0%
SMILES | AmpC detergent | VACV mCherry inh | AmpC inh no detg | VACV Venus inh
COc1cc(/C=C/c2ccc3cccc(O)c3n2)cc(OC)c1OC | -7.4% | 8.91µM* | 18.0% | -21.8%
O=[N+]([O-])c1ccc(O)c(C(C#Cc2ccccc2)N2CCOCC2)c1 (stereo unspecified) | -3.1% | i | 8.91µM* | -19.2%
Brc1ccc(C2=CC(c3cccs3)n3ncnc3N2)cc1 (stereo unspecified) | -7.2% | ? | 10µM* | -2.1%
O=C(O)CN1C(=O)/C(=C\c2cc(Br)ccc2OCc2ccc([N+](=O)[O-])cc2)SC1=S | -4.5% | nt | 20µM* | nt
Cc1ccc(C2CC(c3cccc(Cl)c3)n3nc(N)nc3N2)cc1 (stereo unspecified) | ? | nt | 6.31µM* | nt
COc1ccc(CN(C(=O)CSc2nnc(-c3c[nH]c4ccccc34)o2)c2ccc(F)cc2)cc1OC | -1.5% | 10µM* | -4.5% | 10µM*
Nc1ccc(-c2cc(NC=O)c3ncc(-c4cccc(C(F)(F)F)c4)n3c2)cn1 | nt | ? | nt | 11.2µM*
Cc1noc(C)c1CC(=O)N1CCOc2c(cc(-c3nc4ccccc4s3)cc2OC2CCOC2)C1 (stereo unspecified) | nt | -3.8% | nt | -2.6%
Cc1ccc(Nc2c3c(nc4nc(-c5cccs5)nn24)CCCC3)cc1F | ? | 11.2µM* | nt | ?
O=C(/C=C/c1cccc(Cl)c1)c1ccc([N+](=O)[O-])o1 | ? | 10µM* | -28.8% | 10µM*
COc1ccccc1CNC(=O)c1ccc(-c2ccccc2Cl)o1 | ? | ? | -14.2% | ?
Cc1cccc(C2CC(c3ccc(Cl)cc3)Nc3nc(N)nn32)c1 (stereo unspecified) | ? | nt | 3.55µM* | nt
CCCS(=O)(=O)NCc1c(C)ncc2c1CCN(C(=O)/C=C/c1ccc(F)cc1F)C2 | nt | -6.2% | nt | -8.0%
NCCCn1c(C(=O)c2ccc(Cl)cc2)c2ccc([N+](=O)[O-])cc2[n+]1[O-] | -10.3% | 7.08µM* | -2.5% | ?
O=C(CSc1nc(-c2ccc(F)cc2)nc2c1Cc1ccccc1O2)Nc1ccc(C(=O)O)cc1 | 63.1µM* | nt | -31.8% | nt
CC(C)N(c1ccc(C=O)cc1)C(C)C | nt | -15.0% | nt | -8.8%
COc1cc(OC)cc(C(=O)NCC2Cc3cccc(-c4nc(C)cnc4C)c3O2)c1 (stereo unspecified) | nt | -11.6% | nt | 8.4%
Cc1nc2n(c(=O)c1CCN1CCC(c3noc4cc(F)ccc34)CC1)CCC[C@H]2O | nt | -7.3% | nt | -8.2%
Cn1c(SCC(=O)NCC2CCCO2)nnc1-c1ccc(S(=O)(=O)N2CCCC2)cc1 (stereo unspecified) | -12.9% | -12.4% | -1.9% | -6.4%
COc1ccc(NC(=O)CSc2nc3c(c(=O)n2-c2ccccc2OC)SCC3)cc1 | -11.4% | -7.3% | 35.5µM* | 3.8%
CCc1nc2cc(C(=O)N[C@H]3CCCCNC3=O)cc(NC(=O)c3ccccc3OC)c2n1C | nt | i | nt | -13.5%
NC(=O)CCCn1c(C(=O)c2cc(Cl)c(N)c(Cl)c2)c2ccc([N+](=O)[O-])cc2[n+]1[O-] | -13.5% | ? | 3.5% | 11.2µM*
CCN(CC)CCN(C)c1ccc(/C=C/c2ccnc3ccccc23)cc1 | nt | -9.8% | nt | -12.1%
CCN1C(=NCc2cccc(Cl)c2)N[C@@H](c2cccc(C(F)(F)F)c2)C(C(=O)OC)=C1C | nt | -15.0% | nt | ?
O=C(C1=C[C@@H]2[C@H]3C(=O)N(c4cccc(Cl)c4)C(=O)[C@H]3[C@@H](C(=O)c3ccc(Cl)cc3)N2C=C1)c1ccccc1 | -9.9% | i | 12.6µM* | 58.0%
O=S(=O)(c1ccc(-c2csc(Nc3ccc(Br)cc3)n2)cc1)N1CCCC1 | -9.0% | -28.4% | -29.2% | ?
Cc1ncc2c(c1CNC(=O)c1cncs1)CCN(C(=O)c1ccc(C(F)(F)F)cc1)C2 | nt | -7.4% | nt | -0.8%
C#CCN(C[C@@H]1[C@@H](OC(=O)NCc2ccccc2F)[C@@H](OC(=O)NCc2ccccc2F)Cn2c(=O)n(CCCCCC)c(=O)n21)S(=O)(=O)c1ccc(C)cc1 | nt | -26.0% | nt | -23.5%
CCOC(=O)C(C)Oc1cccc2c(=O)n(CC(=O)Nc3ccc4c(c3)OCCO4)ccc12 (stereo unspecified) | -8.3% | -1.1% | -3.8% | -1.5%
